Shown are actives, neighbours in structure and some others; about 3.5% of the full set was active somewhere.
Anthrax LF inh2: Bacillus anthracis LF protease inhibitors, primary screen, biochemical, multiplex microsphere, MLPCN library. Lethal factor (Bacillus anthracis), P15917. multiplex microsphere protease cleavage assay. inhibition, % at 10 µM. hit rate 0.12% among 360,000. AID 588501, 2011
Target sequence (P15917 whole entry, looked up): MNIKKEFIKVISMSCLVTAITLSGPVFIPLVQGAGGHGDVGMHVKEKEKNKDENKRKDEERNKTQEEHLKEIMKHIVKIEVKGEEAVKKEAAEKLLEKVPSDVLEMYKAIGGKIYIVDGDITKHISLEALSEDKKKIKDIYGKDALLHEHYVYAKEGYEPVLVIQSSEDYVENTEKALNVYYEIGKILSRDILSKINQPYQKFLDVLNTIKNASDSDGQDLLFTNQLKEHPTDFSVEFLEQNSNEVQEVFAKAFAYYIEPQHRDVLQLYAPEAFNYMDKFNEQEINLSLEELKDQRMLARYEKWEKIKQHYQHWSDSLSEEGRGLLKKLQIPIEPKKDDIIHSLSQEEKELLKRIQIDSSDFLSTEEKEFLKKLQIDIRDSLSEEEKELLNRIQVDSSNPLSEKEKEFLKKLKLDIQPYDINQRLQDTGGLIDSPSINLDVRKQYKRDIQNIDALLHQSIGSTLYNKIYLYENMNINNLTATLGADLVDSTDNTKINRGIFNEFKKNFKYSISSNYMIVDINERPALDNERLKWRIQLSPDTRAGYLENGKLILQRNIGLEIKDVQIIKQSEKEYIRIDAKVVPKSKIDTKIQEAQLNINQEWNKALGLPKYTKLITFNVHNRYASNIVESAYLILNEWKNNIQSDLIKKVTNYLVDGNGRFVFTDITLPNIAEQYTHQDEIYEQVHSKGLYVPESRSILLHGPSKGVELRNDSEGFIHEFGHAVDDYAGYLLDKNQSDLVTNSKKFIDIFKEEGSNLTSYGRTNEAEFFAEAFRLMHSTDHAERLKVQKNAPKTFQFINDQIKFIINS
BoNT F protease: BoNT/F light chain protease inhibitors, primary screen, biochemical, flow cytometry, MLPCN library | Botulinum neurotoxin type F light chain protease (Clostridium botulinum) | Multiplex microsphere protease cleavage assay | inhibition, % at 10 µM | hit rate 0.22% among 360,000 | AID 588497, 2011; in the data active means inhibition above about 35%, passing the limit was not always enough; inconclusive means no clear call, values can overlap the other calls
Bead autofluor: counter-screen for toxin protease inhibitors: compound fluorescence; compound autofluorescence counterscreen, microsphere flow cytometry; stronger effect = higher value; hit rate 3.1% among 360,000; fluorescence intensity (concentration not given with the values); in the data active means fluorescence intensity above about 16000; inconclusive means no clear call, values can overlap the other calls
BoNT-A LC inh2: BoNT/A light chain protease inhibitors, primary screen, biochemical, flow cytometry, MLPCN library | Botulinum neurotoxin type A light chain protease (Clostridium botulinum A str. ATCC 3502) | hit rate 0.17% among 360,000 | multiplex microsphere protease substrate cleavage | AID 588499, 2011 | inhibition, % at 10 µM
Vc quorum ag: inducers of Vibrio cholerae quorum light production without autoinducers, primary screen, BH1578 luxS cqsA deficient, single point. hit rate 0.16% among 350,000. activation, % at 18.7 µM. AID 588436, 2011. V. cholerae BH1578 lux reporter, luminescence, 6 h; in the data active means activation mostly above about 9.7%, no sharp cut-off; inconclusive means no clear call, values can overlap the other calls; inactive means mostly below about 3.7%
Large screens that a line does not name were inactive. Unless noted, no stated cut-off is given here; in the data, active means inhibition above about 30%; inconclusive means no clear call, values can overlap the other calls; inactive means below that.

CCSc1nnc(NC(=O)c2cc(OC)c(OC)c(OC)c2)s1	none
O=C1C2C3CC(C(Br)C3Br)C2C(=O)N1CC1CCCO1 (configuration not stated)	BoNT F protease inconclusive
CCn1c(SCc2cc(=O)[nH]c3ccccc23)nc2c1c(=O)n(C)c(=O)n2C	Bead autofluor 24332
Cc1ccc2c(c1)N(CC(=O)NCCc1c[nH]c3ccccc13)C(=O)CO2	Bead autofluor 23441
CC(C)Cc1cc(C(=O)N2N=C(C(F)F)CC2(O)C(F)F)c2ccccc2n1 (configuration not stated)	Bead autofluor 22633
C=CCNC(=S)NNC(=O)c1ccc(OC(C)C)cc1	none (no result: Vc quorum ag)
Cc1ccc(COc2coc(CO)cc2=O)cc1	none
Cn1c(CNC(=O)c2ccco2)nnc1SCC(=O)Nc1c(F)cc(F)cc1Br	none
O=C(Cn1cnc2ccccc21)NCc1ccccc1	Bead autofluor 21986
O=S(=O)(Nc1c(F)cccc1F)c1ccc(Cl)nc1	Anthrax LF inh2 inconclusive, BoNT F protease inconclusive, Bead autofluor inconclusive, BoNT-A LC inh2 inconclusive
Cc1cc(C)cc(C(=O)Nn2cnnc2)c1	none
Cc1ccc(NC(=O)CN2C(=O)COc3ccc(C)cc32)nc1	Bead autofluor 21570
OCCNC(=S)c1ccccc1	none
CC(=O)OC(C)=O	none
O=C(COc1ccc(Cl)cc1Br)OCC(=O)c1ccc[nH]1	none
CC(C)(C)NC(=O)NC(=O)CSc1n[nH]c(-c2ccccc2Br)n1	none
COc1cccc(-c2nc3ccc(O)cc3c(=O)o2)c1	Bead autofluor 23859, BoNT-A LC inh2 inconclusive
O=C(O)c1cccc2c1C(=O)c1ccc(-c3ccc(Cl)c(C(F)(F)F)c3)cc1S2(=O)=O	none
O=C(c1ccc(F)cc1)C1CCN(C(=O)N2CCOCC2)CC1	none
CCOc1ccc(S(=O)(=O)N2CCCCC2)cc1NS(=O)(=O)c1cccs1	none
Cc1cccc(-n2c(-c3csc(C)c3)n[nH]c2=S)c1	Bead autofluor 16396, BoNT-A LC inh2 inconclusive
CC(N=Cc1c(O)[nH]c(=O)[nH]c1=O)c1ccccc1 (configuration not stated)	Bead autofluor 17759
COC1=C/C(=C/c2c(N)n3cc(C)sc3nc2=O)C=CC1=O	none
CCOC(=O)c1[nH]c(C)c(C(=O)N(C)Cc2ccccc2)c1C	Bead autofluor 18491
COc1ccc2[nH]c(=O)c(CN(Cc3cccnc3)C(=O)Nc3ccccc3)cc2c1	Bead autofluor 23007
COc1ccc(-n2cnc3cc(NCc4ccccn4)ccc32)cc1	Bead autofluor 18683
C=CCOC(=O)C1=C(C)Nc2nnnn2C1c1cccs1 (configuration not stated)	Bead autofluor 17729
Cc1ccc(NCC(O)C(O)C(O)CO)cc1C (configuration not stated)	Bead autofluor 20300
Cc1cccn2c(=O)c(/C=N/O)c(N3CCCC3)nc12	Bead autofluor 16881, BoNT-A LC inh2 inconclusive
O=C(NNC1=NCCCCC1)c1ccccc1	Bead autofluor 22558
N#Cc1ccc2[nH]c(CO)c(-c3ccccc3)c2c1	none
O=C(CSC(=S)N1CCOCC1)Nc1nc(-c2ccccc2)c(-c2ccccc2)o1	none
Cc1c(NC(=S)NNC(=O)CCC(=O)O)c(=O)n(-c2ccccc2)n1C	none
CCC(=O)NC1(C(F)(F)F)C(=O)Nc2c1c(=O)n(C)c(=O)n2C (configuration not stated)	Bead autofluor 23514
O=[N+]([O-])c1cc(-c2cnc3ccccc3n2)ccc1Oc1ccc(F)cc1	Bead autofluor 20404, BoNT-A LC inh2 inconclusive
Cc1cc(C)n(/N=C/c2c[nH]c3ccccc23)c(=O)c1C#N	none
Cc1ccc(-c2nnn(CC(=O)N(c3ccccc3F)C(CC(C)C)C(=O)NCC3CCCO3)n2)cc1 (configuration not stated)	Bead autofluor 16688
COc1ccccc1NC(=O)CSc1nnc(-c2ccco2)n1Cc1ccco1	Bead autofluor 19643
CC(C)c1nc2cc(C(=O)N(C)Cc3ccc(F)cc3)ccc2o1	none
NC(=O)CSc1nnnn1-c1ccc(OC(F)(F)F)cc1	Bead autofluor 23160, BoNT-A LC inh2 inconclusive
Clc1ccccc1-c1nc(-c2ccccc2)n[nH]1	Bead autofluor 24108
